# Results from PubChem BioAssay (NCATS).
# Several values for one entry are separate records, joined by “and”; a condition that tells them apart may be missing. Equal entries are not always repeated. Activity calls are given as the source filed them. A call without a number means that no potency is given here. Unless noted, calls follow the shape of the full dose curve.
# How the values were obtained:
# [1] = Cell Viability - HepG2 (AID 433); settings: qHTS;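 also: potency is read from the fitted curve at half-maximal effect; potency for ATP loss meaning cytotoxicity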
# In short: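 Cytotoxicity is scored as loss of intracellular ATP in HepG2 cells exposed to compounds for 40 h. Concentration-response curves, normalized to DMSO and 100 uM tamoxifen, give AC50 values.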
# [2] = Cell Viability - MRC5 (AID 434); settings: MRC5 lung fibroblast viability, qHTS;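 also: potency is read from the fitted curve at half-maximal effect; cells exposed to compound for 40 hours at 37 °C; potency reflects cytotoxicity seen as loss of intracellular ATP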
# In short: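 ATP luminescence read-out (CellTiter-Glo, 20 min RT) after 40 hr, 37 °C compound exposure of 1500 MRC5 cells/well. Data normalized to DMSO (basal) and 100 uM tamoxifen (100% inhibition); AC50 from standard Hill equation.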
# [3] = Cell Viability - H-4-II-E (AID 543; active = well fitted curve in the direction sought with a large enough effect; inconclusive = small, poorly fitted or top-dose-only effect, or another doubt; inactive = no such curve, though single readings can be large; an effect the other way counts as inactive or inconclusive; also: nearly all actives have a fitted effect of over 35% in size; also: potency is read from the fitted curve at half-maximal effect); settings: H-4-II-E rat hepatoma viability; series mostly up to 92.2 µM
# In short: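 AC50 from Hill-modelled qHTS concentration-response curves. H-4-II-E rat hepatoma cells in complete medium, 40 hr exposure at 37 °C, viability by CellTiter-Glo ATP luminescence.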
# [4] = Cell Viability - LYMP2-024 (AID 988; active = well fitted curve in the direction sought with a large enough effect; inconclusive = small, poorly fitted or top-dose-only effect, or another doubt; inactive = no such curve, though single readings can be large; an effect the other way counts as inactive or inconclusive; also: nearly all actives have a fitted effect of over 60% in size); settings: LYMP2-024 lymphoblastoid cell viability; series mostly up to 92.2 µM
# In short: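 Cells at 2500 per well received compound for 24 hr after a 5 hr settling period. Viability was scored by CellTiter-Glo luminescence, with AC50 from Hill fits.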
# [5] = target: Estrogen receptor (Homo sapiens) (UniProt P03372); experiment: qHTS assay for small molecule antagonists of estrogen receptor alpha signaling (AID 588513; active = well fitted curve in the direction sought with a large enough effect in the signal ratio, with a control signal flat, not every such curve was filed as active; inconclusive = small, poorly fitted or top-dose-only effect, or effect the other way, or a change in a side signal; inactive = no such curve, though single readings can be large or run the other way; the % refers to the signal ratio; also: potency is read from the fitted curve at half-maximal effect); settings: ER-alpha-UAS-bla HEK293, beta-lactamase ratio, antagonist mode; series mostly up to 76.9 µM
# Estrogen receptor (Homo sapiens), sequence (P03372 whole entry, looked up): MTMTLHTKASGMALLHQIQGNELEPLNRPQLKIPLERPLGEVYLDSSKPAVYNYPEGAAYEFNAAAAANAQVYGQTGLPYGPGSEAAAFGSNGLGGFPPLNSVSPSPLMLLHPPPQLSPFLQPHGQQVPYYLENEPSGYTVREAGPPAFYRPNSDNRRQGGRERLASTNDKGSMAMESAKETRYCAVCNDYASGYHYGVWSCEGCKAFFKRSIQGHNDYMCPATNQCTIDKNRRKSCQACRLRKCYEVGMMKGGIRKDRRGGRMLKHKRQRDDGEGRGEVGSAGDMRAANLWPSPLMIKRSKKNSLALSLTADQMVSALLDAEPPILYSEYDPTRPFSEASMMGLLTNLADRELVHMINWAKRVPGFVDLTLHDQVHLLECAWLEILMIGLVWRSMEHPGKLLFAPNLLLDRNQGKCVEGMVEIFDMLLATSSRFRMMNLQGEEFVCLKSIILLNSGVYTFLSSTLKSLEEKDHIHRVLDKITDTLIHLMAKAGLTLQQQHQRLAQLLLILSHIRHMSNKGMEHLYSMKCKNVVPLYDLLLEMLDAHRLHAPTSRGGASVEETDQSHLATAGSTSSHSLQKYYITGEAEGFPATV
# In short: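 Cells were plated at 5000/well and incubated 4 h at 37 C. Compounds were added as 1:2 dilution series, duplicates. 17-beta-estradiol (0.5nM final) was added for 18 h before CCF4 detection.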
# [6] = target: Estrogen receptor (Homo sapiens) (UniProt P03372); experiment: qHTS assay for small molecule agonists of estrogen receptor alpha signaling (AID 588514); settings: ER-alpha-UAS-bla HEK293, beta-lactamase ratio, 18 h; series mostly up to 76.8 µM; also: nearly all actives have a fitted effect of over 70% in size
# In short: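 Fluorescence from CCF4 cleavage reports ER-alpha-driven beta-lactamase expression in HEK 293 cells treated 18 hrs at 37 C. Data normalized to 17-beta-estradiol (20 nM) and DMSO, fitted to Hill equation.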
# [7] = target: Glucocorticoid receptor (Homo sapiens) (UniProt P04150); experiment: qHTS assay for small molecule agonists of glucocorticoid receptor signaling (AID 588532; active = well fitted curve in the direction sought with a large enough effect in the signal ratio, with a control signal flat; inconclusive = small, poorly fitted or top-dose-only effect, or a change in a side signal; inactive = no such curve, though single readings can be large or run the other way; the % refers to the signal ratio); settings: HeLa MMTV-bla, beta-lactamase ratio, agonist, 18 h; stronger effect = higher value; percent of dexamethasone control, DMSO zero
# Glucocorticoid receptor (Homo sapiens), sequence (P04150 whole entry, looked up): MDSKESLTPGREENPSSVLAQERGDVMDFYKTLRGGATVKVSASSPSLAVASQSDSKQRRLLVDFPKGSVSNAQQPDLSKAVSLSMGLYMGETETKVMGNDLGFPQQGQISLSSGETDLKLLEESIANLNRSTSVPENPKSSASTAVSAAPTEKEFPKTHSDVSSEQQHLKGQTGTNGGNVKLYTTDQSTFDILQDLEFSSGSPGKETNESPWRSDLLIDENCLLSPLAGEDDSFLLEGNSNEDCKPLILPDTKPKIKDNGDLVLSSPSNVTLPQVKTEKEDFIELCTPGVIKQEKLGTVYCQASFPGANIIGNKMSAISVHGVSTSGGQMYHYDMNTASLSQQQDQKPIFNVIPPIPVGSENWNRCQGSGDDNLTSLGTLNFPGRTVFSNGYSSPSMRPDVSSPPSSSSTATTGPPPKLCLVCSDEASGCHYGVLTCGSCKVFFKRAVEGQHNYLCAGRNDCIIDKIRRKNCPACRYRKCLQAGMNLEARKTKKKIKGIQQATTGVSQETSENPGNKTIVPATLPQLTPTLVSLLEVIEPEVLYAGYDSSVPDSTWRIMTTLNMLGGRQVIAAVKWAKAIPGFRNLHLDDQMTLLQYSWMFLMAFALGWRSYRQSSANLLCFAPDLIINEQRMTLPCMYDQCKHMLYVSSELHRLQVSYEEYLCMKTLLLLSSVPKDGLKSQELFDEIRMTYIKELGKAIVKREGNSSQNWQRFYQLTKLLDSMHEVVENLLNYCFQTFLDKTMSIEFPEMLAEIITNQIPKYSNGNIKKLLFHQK
# In short: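 Cells were plated and rested 3-5 h at 37 C, compounds were added in titration and incubated 18 h, then CCF4 substrate was loaded for 2 h at RT before reading blue/green fluorescence. EC50 came from Hill-equation fitting.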
# [8] = target: Glucocorticoid receptor (Homo sapiens) (UniProt P04150); experiment: qHTS assay for small molecule antagonists of glucocorticoid receptor signaling (AID 588533; active = well fitted inhibition curve with a large enough effect in the signal ratio, with a control signal flat, not every such curve was filed as active; inconclusive = small, poorly fitted or top-dose-only effect, or effect the other way, or a change in a side signal; the % refers to the signal ratio;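 also: cells stimulated with 2 nM dexamethasone as agonist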); settings: HeLa MMTV-bla, GRE beta-lactamase ratio, antagonist mode, 18 h; series mostly up to 76.8 µM
# In short: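 Antagonist-mode qHTS: compound titrations added to GRE-bla HeLa cells, then dexamethasone 2 nM final; 18 h, 37 C. CCF4 FRET fluorescence normalized to dexamethasone and DMSO; IC50 from Hill fit.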
# [9] = qHTS assay for small molecule antagonists of peroxisome proliferator-activated receptor delta signaling (AID 588535; active = well fitted inhibition curve with a large enough effect in the signal ratio, with a control signal flat, not every such curve was filed as active; inconclusive = small, poorly fitted or top-dose-only effect, or effect the other way, or a change in a side signal; inactive = no such curve, though single readings can be large or run the other way; the % refers to the signal ratio;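 as to max response: cells co-treated with a PPAR-delta agonist as stimulator during compound exposure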); settings: HEK293T PPARd-UAS-bla, beta-lactamase FRET ratio, 18 h; 460 nm channel
# In short: (§1)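 Beta-lactamase reporter read-out (405 nm excitation, 460/530 nm emission) after CCF4 loading for 2 hrs at RT. HEK293T PPAR-delta-UAS-bla cells, 2% charcoal/dextran FBS, compounds for 18 hrs at 37 C. Hill fit gave IC50 and efficacy.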
# [10] = target: Peroxisome proliferator-activated receptor delta (Homo sapiens) (UniProt Q03181); experiment: as above; settings: HEK293T PPARd-UAS-bla, beta-lactamase FRET ratio, 18 h; series mostly up to 76.7 µM
# Peroxisome proliferator-activated receptor delta (Homo sapiens), sequence (Q03181 whole entry, looked up): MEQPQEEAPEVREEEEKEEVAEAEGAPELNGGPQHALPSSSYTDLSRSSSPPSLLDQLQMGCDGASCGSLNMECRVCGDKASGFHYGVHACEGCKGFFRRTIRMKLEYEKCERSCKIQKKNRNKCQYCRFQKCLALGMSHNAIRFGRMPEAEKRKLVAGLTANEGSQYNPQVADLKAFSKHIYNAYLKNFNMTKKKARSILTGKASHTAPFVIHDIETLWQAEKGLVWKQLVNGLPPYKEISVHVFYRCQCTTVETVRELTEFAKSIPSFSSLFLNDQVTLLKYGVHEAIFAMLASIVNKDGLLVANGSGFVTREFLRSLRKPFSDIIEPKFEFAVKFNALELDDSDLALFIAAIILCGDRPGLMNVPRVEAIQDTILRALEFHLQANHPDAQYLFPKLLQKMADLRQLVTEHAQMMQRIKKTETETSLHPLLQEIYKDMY
# In short: as §1
# [11] = target: Peroxisome proliferator-activated receptor gamma (Homo sapiens) (UniProt P37231); experiment: qHTS assay for small molecule agonists of peroxisome proliferator-activated receptor gamma signaling (AID 588536; active = well fitted curve in the direction sought with a large enough effect in the signal ratio, with a control signal flat, not every such curve was filed as active; inconclusive = small, poorly fitted or top-dose-only effect, or effect the other way, or a change in a side signal; inactive = no such curve, though single readings can be large or run the other way; the % refers to the signal ratio); settings: HEK293 PPARg-UAS-bla, beta-lactamase ratio, 16 h, percent of rosiglitazone response, DMSO as zero; series mostly up to 76.7 µM
# Peroxisome proliferator-activated receptor gamma (Homo sapiens), sequence (P37231 whole entry, looked up): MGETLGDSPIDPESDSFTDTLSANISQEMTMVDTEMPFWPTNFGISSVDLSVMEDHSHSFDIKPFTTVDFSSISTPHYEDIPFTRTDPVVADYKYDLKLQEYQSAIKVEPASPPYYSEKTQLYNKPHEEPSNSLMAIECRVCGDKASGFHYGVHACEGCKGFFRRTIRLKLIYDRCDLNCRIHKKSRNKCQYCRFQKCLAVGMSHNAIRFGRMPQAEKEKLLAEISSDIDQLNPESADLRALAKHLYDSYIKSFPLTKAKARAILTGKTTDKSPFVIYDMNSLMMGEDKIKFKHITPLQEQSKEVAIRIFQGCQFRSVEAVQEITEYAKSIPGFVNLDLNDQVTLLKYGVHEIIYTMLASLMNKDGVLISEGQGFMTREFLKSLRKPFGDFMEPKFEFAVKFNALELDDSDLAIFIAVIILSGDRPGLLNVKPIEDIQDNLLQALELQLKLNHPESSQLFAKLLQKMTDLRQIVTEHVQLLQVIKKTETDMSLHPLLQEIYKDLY
# In short: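 Beta-lactamase reporter read-out: CCF4 fluorescence (ex 405, em 460/530 nm) after 2 h at RT. HEK293 GeneBLAzer cells were treated for 16 h at 37 C. Hill fits gave EC50 and efficacy versus 2 uM rosiglitazone (100%) and DMSO (0%).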
# [12] = target: Thyroid hormone receptor beta (Homo sapiens) (UniProt P10828); experiment: qHTS assay for small molecule agonists of thyroid hormone receptor beta signaling (AID 588545); settings: TR-UAS-bla GripTite HEK 293, beta-lactamase ratio, agonist mode, 18 h; series mostly up to 76.7 µM
# Thyroid hormone receptor beta (Homo sapiens), sequence (P10828 whole entry, looked up): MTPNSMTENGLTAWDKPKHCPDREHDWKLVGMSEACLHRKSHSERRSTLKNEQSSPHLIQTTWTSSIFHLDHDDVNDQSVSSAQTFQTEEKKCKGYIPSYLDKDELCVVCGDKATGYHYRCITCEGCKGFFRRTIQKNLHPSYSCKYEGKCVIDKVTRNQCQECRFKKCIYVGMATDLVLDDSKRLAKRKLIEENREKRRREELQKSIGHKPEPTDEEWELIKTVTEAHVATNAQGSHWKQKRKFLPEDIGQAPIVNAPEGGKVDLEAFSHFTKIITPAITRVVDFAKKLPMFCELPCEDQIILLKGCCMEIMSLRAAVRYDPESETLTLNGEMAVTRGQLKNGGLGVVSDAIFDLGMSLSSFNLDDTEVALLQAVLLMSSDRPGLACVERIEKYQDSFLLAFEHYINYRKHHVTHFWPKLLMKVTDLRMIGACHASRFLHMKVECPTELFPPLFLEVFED
# In short: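 Beta-lactamase reporter activity under TR response element control is measured in HEK 293 cells after 18 hrs compound exposure. Signal is ratiometric CCF4 fluorescence, 460/530 nm.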
# [13] = qHTS assay for small molecule activators of the p53 signaling pathway (AID 651743; active = well fitted activation curve with a large enough effect in the signal ratio, not every such curve was filed as active; inconclusive = small, poorly fitted or top-dose-only effect, or a change in a side signal; the % refers to the signal ratio); settings: HCT-116 p53RE-bla, beta-lactamase FRET ratio, 16 h; activation: stronger effect = higher value
# In short: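 Reporter: beta-lactamase driven by p53 response elements, stably integrated in HCT-116 cells. Cells seeded at 4,000/well, 5 h preincubation, compound (DMSO) 16 h at 37 C; B/G FRET substrate 2 h RT; fluorescence intensity read.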
# [14] = qHTS assay for small molecule agonists of the antioxidant response element (ARE) signaling pathway measured by Nrf2-dependant transcriptional activity (AID 720636; active = well fitted curve in the direction sought with a large enough effect in the repeat runs; inconclusive = weak or mixed curves; inactive = no such curve, though single readings can be large; an effect the other way counts as inactive or inconclusive; also: potency is read from the fitted curve at half-maximal effect); settings: ARE-luc HepG2, Nrf2 luciferase reporter, 16 h; series mostly up to 92.4 µM
# In short: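 ARE-luc HepG2 cells carrying an Nrf2-responsive luciferase reporter, in medium with 1% dialyzed FBS, exposed to compound for 16 hr at 37 C, 5% CO2. Luminescence read 30 min after ONE-Glo addition.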
# [15] = Cell Viability - NIH 3T3 (AID 541; active = well fitted curve in the direction sought with a large enough effect; inconclusive = small, poorly fitted or top-dose-only effect, or another doubt; inactive = no such curve, though single readings can be large; an effect the other way counts as inactive or inconclusive; also: nearly all actives have a fitted effect of over 25% in size; also: potency is read from the fitted curve at half-maximal effect); settings: NIH 3T3 cell viability, qHTS; activity change, negative = cytotoxicity: at 92.2 µM (top of the series)
# In short: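 In this cytotoxicity screen, acute toxicity is scored as an ATP drop measured by CellTiter-Glo in NIH 3T3 fibroblasts following a 40 hr, 37 °C incubation with compound.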
# [16] = Cell Viability - LYMP2-022 (AID 987; active = well fitted curve in the direction sought with a large enough effect; inconclusive = small, poorly fitted or top-dose-only effect, or another doubt; inactive = no such curve, though single readings can be large; an effect the other way counts as inactive or inconclusive; also: nearly all actives have a fitted effect of over 55% in size; also: potency is read from the fitted curve at half-maximal effect); settings: LYMP2-022 lymphoblastoid cell viability; series mostly up to 92.2 µM
# In short: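 In this qHTS cytotoxicity screen, compound titrations were incubated 24 hr at 37 C with human lymphoblastoid cells in complete medium. Luciferase-based ATP luminescence provided the viability signal.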
# [17] = target: Bile acid receptor (Homo sapiens) (UniProt Q96RI1); experiment: qHTS assay for small molecule agonists of farnesoid X receptor signaling (AID 588527); settings: HEK293T FXR-UAS-bla, beta-lactamase ratio, 16 h; stronger effect = higher value
# Bile acid receptor (Homo sapiens), sequence (Q96RI1 whole entry, looked up): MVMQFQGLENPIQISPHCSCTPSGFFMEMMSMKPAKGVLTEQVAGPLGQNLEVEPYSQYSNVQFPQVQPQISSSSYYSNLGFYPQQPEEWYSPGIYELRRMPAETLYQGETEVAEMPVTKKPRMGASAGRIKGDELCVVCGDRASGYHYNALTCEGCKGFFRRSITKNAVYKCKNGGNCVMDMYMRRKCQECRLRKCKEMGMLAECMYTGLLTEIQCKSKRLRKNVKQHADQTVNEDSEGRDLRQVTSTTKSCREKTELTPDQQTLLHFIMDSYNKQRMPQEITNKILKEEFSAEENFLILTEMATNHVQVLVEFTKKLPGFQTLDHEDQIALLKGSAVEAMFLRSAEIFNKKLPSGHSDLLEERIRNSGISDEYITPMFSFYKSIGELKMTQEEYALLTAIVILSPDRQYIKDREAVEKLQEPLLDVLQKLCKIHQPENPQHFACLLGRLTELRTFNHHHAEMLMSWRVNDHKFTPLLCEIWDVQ
# In short: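 Read-out: beta-lactamase reporter fluorescence with CCF4 substrate in GeneBLAzer FXR-UAS-bla HEK293T cells, after 16 h compound exposure at 37 C. Response scaled between DMSO basal (0%) and chenodeoxycholic acid at 100 uM (100%).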
# [18] = qHTS assay for environmental chemicals that activate the Aryl hydrocarbon Receptor (AhR) signaling pathway (AID 651777; active = well fitted curve in the direction sought with a large enough effect; inconclusive = small, poorly fitted or top-dose-only effect, or another doubt; inactive = no such curve, though single readings can be large; an effect the other way counts as inactive or inconclusive; also: nearly all actives have a fitted effect of over 15% in size; also: potency is read from the fitted curve at half-maximal effect); settings: 1A2-DRE human hepatoma cells, luciferase, 24 h; activation: stronger effect = higher value
# In short: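 Human hepatoma 1A2-DRE cells stably carrying a DRE/CYP1A2 promoter–luciferase reporter, 1,200 cells/well, exposed to compound 24 hr at 37 C. Luciferase read by One-Glo luminescence after 30 min at room temperature; increased signal marks AhR activation.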
# [19] = Cell Viability - Jurkat (AID 426;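 active = dose-dependent loss of cell ATP signal giving a full or clear fitted curve, ranked by lower potency value; inconclusive = weak partial curve or response only at the top dose; inactive = no loss of viability signal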;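 also: potency is read from the fitted curve at half-maximal effect; cells exposed to compound for 40 hours at 37 °C before ATP read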); settings: qHTS
# In short: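 Cytotoxicity was scored as loss of cellular ATP, measured by luciferase-based luminescence, in Jurkat clone E6-1 cells after 40 h compound treatment; tamoxifen and doxorubicin served as positive controls.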
# [20] = target: Vitamin D3 receptor (Homo sapiens) (UniProt P11473); experiment: qHTS assay for small molecule agonists of vitamin D receptor signaling (AID 588543); settings: HEK293T VDR-UAS-bla, beta-lactamase ratio, 16 h; series mostly up to 76.8 µM
# Vitamin D3 receptor (Homo sapiens), sequence (P11473 whole entry, looked up): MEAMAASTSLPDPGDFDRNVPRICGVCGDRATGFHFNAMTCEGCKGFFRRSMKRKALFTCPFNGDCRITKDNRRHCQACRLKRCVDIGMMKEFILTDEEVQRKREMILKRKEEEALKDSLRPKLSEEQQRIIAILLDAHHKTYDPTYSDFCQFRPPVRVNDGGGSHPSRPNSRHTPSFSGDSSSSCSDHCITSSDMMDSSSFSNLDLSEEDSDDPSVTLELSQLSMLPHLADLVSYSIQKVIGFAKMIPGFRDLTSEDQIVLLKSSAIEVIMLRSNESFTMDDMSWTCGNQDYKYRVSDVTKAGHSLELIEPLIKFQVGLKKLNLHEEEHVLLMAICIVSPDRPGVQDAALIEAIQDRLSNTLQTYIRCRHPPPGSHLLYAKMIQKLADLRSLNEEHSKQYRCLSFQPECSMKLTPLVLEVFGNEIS
# In short: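 qHTS in agonist mode: compound titrations stimulate a VDR-driven β-lactamase reporter in HEK293T cells over 16 h at 37 °C. Response normalized to 50 nM 1α,25-dihydroxyvitamin D3 = 100%, DMSO = 0%; Hill fitting gives EC50 and maximal response.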
compound,measurement,setting,value
Nc1cc(Cl)ccc1O,Potency,[1],> 92 µM (inactive)
same,Potency,[2],> 92 µM (inactive)
same,Potency,[3],inactive
same,Potency,[4],inactive
same,Potency,[5],inactive
same,Potency,[6],inactive
same,activation,[7],3.82% (inactive)
same,outcome,[8],inactive
same,max response,[9],-44.8%
same,outcome,[10],inactive
same,outcome,[11],inactive
same,Potency,[12],inactive
same,activation,[13],-1.47% (inactive)
same,Potency,[14],21.1 µM (active)
CCCCC(CC)COC(=O)c1ccc(C(=O)OCC(CC)CCCC)c(C(=O)OCC(CC)CCCC)c1 (stereo unspecified),Potency,[2],> 92 µM (inactive)
same,Potency,[15],inactive
same,Potency,[3],inactive
same,Potency,[16],inactive
same,activation,[7],-5.8% (inactive)
same,outcome,[8],inactive
same,outcome,[11],inactive
same,Potency,[12],inactive
same,activation,[13],-1.5% (inactive)
same,Potency,[14],inactive
N#CC(Cl)(Cl)Cl,Potency,[1],> 92 µM (inactive)
same,Potency,[2],> 92 µM (inactive)
same,Potency,[16],inactive
same,Potency,[4],inactive
same,Potency,[5],inactive
same,activation,[17],-1.65% (inactive)
same,activation,[7],5.98% (inactive)
same,outcome,[8],inactive
same,outcome,[11],inactive
same,Potency,[12],inactive
same,activation,[18],0.19% (inactive)
same,Potency,[14],inactive
CN(C)c1ccc(N)cc1,Potency,[19],72.8 µM (active)
same,Potency,[1],> 92 µM (inactive)
same,Potency,[3],50.1 µM (active)
same,Potency,[16],50.1 µM (active)
same,Potency,[5],31.6 µM [inconclusive] (active)
same,Potency,[6],inactive
same,max response,[9],-7.4%
same,outcome,[10],inactive
same,outcome,[11],inactive
same,outcome,[20],inactive
same,Potency,[12],inactive
same,activation,[13],-3.55% (inactive)
same,Potency,[18],44.7 µM (active)
O=[N+]([O-])c1cccc2c([N+](=O)[O-])cccc12,Potency,[19],> 92 µM (inactive)
same,Potency,[2],> 92 µM (inactive)
same,Potency,[15],inactive
same,Potency,[3],inactive
same,Potency,[16],inactive
same,Potency,[4],inactive
same,activation,[7],-1.31% (inactive)
same,outcome,[8],inactive
same,max response,[9],-9.5%
same,outcome,[10],inactive
same,outcome,[11],inactive
same,Potency,[12],inactive
same,activation,[18],0.19% (inactive)
O=[N+]([O-])c1cc(Cl)c(Cl)c(Cl)c1,Potency,[1],> 92 µM (inactive)
same,Potency,[2],> 92 µM (inactive)
same,"activity change, negative = cytotoxicity",[15],-119% (active)
same,Potency,[3],inactive
same,Potency,[4],inactive
same,Potency,[5],inactive
same,activation,[17],-2.43% (inactive)
same,max response,[9],30.2%
same,outcome,[10],inactive
same,outcome,[11],inactive
same,outcome,[20],inactive
same,Potency,[12],inactive
same,activation,[13],-1.35% (inactive)
same,Potency,[14],inactive
ClC=CCl,Potency,[19],> 92 µM (inactive)
same,Potency,[15],0.0631 µM (active)
same,Potency,[3],inactive
same,Potency,[16],inactive
same,Potency,[5],inactive
same,activation,[7],-2.58% (inactive)
same,max response,[9],12.6%
same,outcome,[10],inactive
same,outcome,[20],inactive
same,Potency,[12],inactive
same,activation,[18],0.329% (inactive)
same,Potency,[14],inactive
CCOP(=S)(OCC)Oc1nc(Cl)c(Cl)cc1Cl,Potency,[19],> 92 µM (inactive)
same,Potency,[2],> 92 µM (inactive)
same,Potency,[3],inactive
same,Potency,[16],inactive
same,Potency,[4],inactive
same,Potency,[5],inactive
same,activation,[17],-1.55% (inactive) [middle of 4 runs]
same,activation,[7],0.796% (inactive) [middle of 4 runs]
same,outcome,[8],inactive
same,max response,[9],21.6%
same,outcome,[10],inactive
same,outcome,[11],inactive
same,outcome,[20],inactive
same,Potency,[12],inactive
same,activation,[18],12% (inactive)
O=C(O)C(Br)Br,Potency,[1],> 92 µM (inactive)
same,Potency,[2],> 92 µM (inactive)
same,Potency,[15],inactive
same,Potency,[3],inactive
same,Potency,[4],inactive
same,Potency,[5],inactive
same,Potency,[6],inactive
same,activation,[17],-1.44% (inactive)
same,outcome,[11],inactive
CC(C)(C)OOC(=O)c1ccccc1,Potency,[1],> 92 µM (inactive)
same,Potency,[2],> 92 µM (inactive)
same,"activity change, negative = cytotoxicity",[15],-137% (active)
same,Potency,[3],inactive
same,Potency,[16],inactive
same,activation,[7],1.21% (inactive) and -1.74% (inactive)
same,outcome,[8],inactive
same,max response,[9],-0.545%
same,outcome,[10],inactive
same,outcome,[11],inactive
same,outcome,[20],inactive
same,Potency,[12],inactive
same,activation,[13],-3.4% (inactive) and 2.14% (inactive)
same,Potency,[14],inactive
